Reference: PubChem BioAssay (NCATS)
Inconclusive results are not listed. Where a call stands in place of a potency, no number is given. Active and inactive are the calls of the source. Calls come from the whole dose curve; as a rule, active = well fitted cell-killing curve with a large enough effect; inconclusive = small, poorly fitted or top-dose-only effect, or effect the other way; inactive = no such curve, though single readings can be large or run the other way.

Assay: Viability qHTS for spleen associated tyrosine kinase inhibitor (SYKi) drug resistant MV4-11 cells (AID 1963824); note: nearly all actives have a fitted effect of over 35% in size
Settings: SYKi-resistant MV4-11 viability, CellTiter-Glo, 72 h; series mostly up to 45 µM
How it was run: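 CellTiter-Glo luminescence, read 10 min after reagent addition, reports viability after a 72 hr compound exposure. Cells are an MV4-11 line made resistant to SYK inhibition, seeded at 500 per well onto compound-containing plates.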
Potency is the fitted concentration of half-maximal effect.

Row | Compound | Potency | viability, % of control
1 | C=C1C(=O)OC2C3=C(C)C(=O)CC3C(C)CC(O)C12 (stereo not given) | 6.51 µM (active) | 
2 | COc1ccc(/C=C/C(=O)O[C@@H]2[C@@H](O)[C@H](C)O[C@@H](OC3C4C=COC(O[C@@H]5O[C@H](CO)[C@@H](O)[C@H](O)[C@H]5O)C4C4(CO)OC34)[C@@H]2O)cc1OC (stereo not given in full) | inactive | 
3 | C=C[C@H]1[C@H](O[C@@H]2O[C@H](CO)[C@@H](O)[C@H](O)[C@H]2O)OC=C2C(=O)OCC[C@]21O | inactive | 
4 | C=C1/C(=C/C=C2\CCC[C@]3(C)[C@@H]([C@H](C)/C=C/[C@H](O)C4CC4)CC[C@@H]23)C[C@@H](O)C[C@@H]1O | 0.731 µM (active) | 
5 | CN(Cc1cccs1)c1ncnc2ccc(-c3ccc4c(c3)OCO4)cc12 | 11.6 µM (active) | 
6 | Cc1sc2c(c1C)C(c1ccc(Cl)cc1)=N[C@H](CC(=O)NCCCCNC(=O)COc1cccc3c1C(=O)N([C@H]1CCC(=O)NC1=O)C3=O)c1nnc(C)n1-2 | 0.0461 µM (active) | 
7 | COc1cc(/C=C2\CCCN([C@@H](C)c3ccc(F)cc3)C2=O)ccc1-n1cnc(C)c1 | 5.17 µM (active) | 
8 | COc1c(C)c(C(=O)c2ccc(N)c(C(=O)O)c2)n2ccccc12 | inactive | 
9 | Cc1cc(-c2cnc(N)c3c(-c4ccc5scnc5c4)csc23)n(C)n1 | 2.59 µM (active) | 
10 | Cc1ccc(Cc2c(C)nc3nc(SCC(=O)NCCN4CCNCC4)nn3c2C)cc1 | inactive | 
11 | CCOCCn1nc(CC)c2nc(N3CCC(C(=O)O)CC3)nc(Nc3cc(C)ccn3)c21 | inactive | 
12 | COc1cc(O)cc(C)c1C(=O)O[C@H]1[C@@H](OC(C)=O)[C@H](n2ccc(=O)[nH]c2=O)O[C@@H]1CO | inactive | 
13 | Cc1nc2c(O)cccc2c(=O)[nH]1 | inactive | 
14 | CCCCCCCCCCCCC/C=C/[C@@H](O)[C@H](CO)N(C)C |  | 82.6% [at 4.97 µM] (inactive)
15 | CC1(C)CC[C@]2(C(=O)O)CC[C@]3(C)C(=CCC4[C@@]5(C)C[C@H](O)[C@H](O[C@@H]6O[C@H](CO)[C@@H](O)[C@H](O)[C@H]6O)[C@@](C)(CO)C5[C@H](O)C[C@]43C)[C@@H]2C1 (stereo not given in full) | inactive | 
16 | CC(=C\C(C)O)/C=C(\C)C(=O)CC1CC(CC(N)=O)CC(=O)O1 (stereo not given) | inactive | 
17 | CC/C=C\CC1C(CC(=O)O)CCC1OC1OC(CO)C(O)C(O)C1O (stereo not given) | inactive | 
18 | COC1=CC(=O)C[C@@H](C)[C@@]12Oc1c(Cl)c(OC)cc(OC)c1C2=O | inactive | 
19 | CC1CC(=O)[C@]2(O)C(C(=O)OCCc3ccc(O)c(O)c3)=CO[C@@H](O[C@@H]3O[C@H](CO)[C@@H](O)[C@H](O)[C@H]3O)[C@H]12 (stereo not given in full) | inactive | 
20 | CN1CC[C@@H](c2c(O)cc(O)c3c(=O)cc(-c4ccc(C(F)(F)F)cc4Cl)oc23)[C@@H]1CO | 18.4 µM (active) | 

Row | Compound | Potency | viability, % of control
21 | C=C1C(=O)O[C@@H]2/C=C(\C)CC/C=C(\C)CC[C@@H]12 | 2.59 µM (active) | 
22 | O=C(CCCCCCC(=O)Nc1ccc(C2OC(CSc3nc(-c4ccccc4)c(-c4ccccc4)o3)CC(c3ccc(CO)cc3)O2)cc1)NO (stereo not given) | 9.2 µM (active) | 
23 | COc1cc(NC(=O)Nc2cccc(CNC(=O)O[C@H]3CCOC3)c2)ccc1-c1cnco1 | 0.82 µM (active) | 
24 | CC(C)=CC/C=C(/C)[C@H]1CC[C@]2(C)[C@@H]1[C@H](O)CC1[C@@]3(C)CC[C@H](O)C(C)(C)[C@@H]3[C@@H](O[C@@H]3O[C@H](CO)[C@@H](O)[C@H](O)[C@H]3O[C@@H]3O[C@@H](C)[C@H](O)[C@@H](O)[C@H]3O)C[C@]12C (stereo not given in full) | inactive | 
25 | N#Cc1ccc(Nc2nc(-c3ccc(O)cc3O)cs2)cc1C(F)(F)F | 4.61 µM (active) | 
26 | CC1OC(O[C@H]2CC[C@@]3(C)C(CC[C@]4(C)C3CC=C3C5CC(C)(C)CC[C@]5(C(=O)OC5OC(CO)C(OC6OCC(OC7OCC(O)C(O)C7O)C(O)C6O)C(O)C5O)CC[C@]34C)C2(C)C)C(O)C(O)C1OC1OC(CO)C(O)C(OC2OC(CO)C(O)C(O)C2O)C1O (stereo not given in full) |  | 62.2% [at 9.25 µM] (inactive)
27 | Cc1cc(CN)cc(C)c1NC(=O)c1ccc(-c2cc(Cl)ccc2Cl)o1 | 9.2 µM (active) | 
28 | C=C(C(=O)O[C@H]1C/C(C)=C/CC/C(CO)=C/[C@H]2OC(=O)C(=C)[C@H]12)C(O)CO (stereo not given in full) | 0.904 µM (active) | 
29 | CN(CCO)C1CCN(c2ccc(Nc3ncc4c5ccnc(F)c5n(C5CCCC5)c4n3)nc2)CC1 | 0.0645 µM (active) | 
30 | COC(=N)c1nc2ccc3ncnc(Nc4ccc(F)cc4Br)c3c2s1 | 0.82 µM (active) | 
31 | CC1OC(=O)C[C@@H]2C(C(=O)O)=CO[C@@H](O[C@H]3O[C@H](CO)[C@@H](O)[C@H](O)[C@H]3O)[C@H]12 (stereo not given in full) | inactive | 
32 | CCOc1cc(CNC2CCCC2)cc(Cl)c1OCc1ccc(Cl)cc1 | 5.8 µM (active) | 
33 | COC(=O)[C@@H]1C2CC3c4[nH]c5ccccc5c4CCN3CC2CC[C@@H]1O (stereo not given in full) | inactive | 
34 | COC(=O)C1=COC(OC2OC(CO)C(O)C(O)C2O)C2C(C)C(OC(=O)/C=C/c3ccc(O)cc3)C(O)C12 (stereo not given) | inactive | 
35 | C[C@]12CC[C@@H]3c4ccc(O)cc4CC[C@H]3[C@@H]1C[C@@H](O[C@@H]1O[C@H](C(=O)O)[C@@H](O)[C@H](O)[C@H]1O)[C@@H]2O | inactive | 
36 | COC(O)(CC(C)C)C1Oc2cc(C)[nH]c(=O)c2O1 (stereo not given) | inactive | 
37 | CC1(O)CCC2C(C3C1CCC3(C)O)C2(C)C (stereo not given) | inactive | 
38 | CC(C)CC(=O)c1c(O)cc2c(c1O)C(CC(C)C)C1=C(O2)C(C)(C)C(=O)C(C)(C)C1=O (stereo not given) | 8.93 µM (active) | 
39 | COc1cc(/C=C/C(=O)O)ccc1O[C@@H]1O[C@H](CO)[C@@H](O)[C@H](O)[C@H]1O[C@@H]1OC[C@](O)(CO)[C@H]1O | inactive | 
40 | C[C@]1(O)CC[C@@H]2C(C(=O)O)=CO[C@@H](O[C@@H]3O[C@H](COC(=O)/C=C/c4ccc(O)c(O)c4)[C@@H](O)[C@H](O)[C@H]3O)[C@@H]21 | inactive | 
